# Bioassay records: PubChem, National Center for Advancing Translational Sciences (NCATS)
# TDP1 cell noCPT: qHTS for Inhibitors of human tyrosyl-DNA phosphodiesterase 1 (TDP1): qHTS in cells in absence of CPT; DT40 Tdp1-/- hTDP1 cells, no CPT, ATP luminescence, 48 h; Potency, µM (series often up to 46.2 µM), for inactives: at the highest dose activity change, negative = growth inhibition, actives largely listed as inhibitors; 15% of 420,000 active; AID 686978, 2013; also: potency is read from the fitted curve at half-maximal effect; nearly all actives have a fitted effect of over 55% in size
#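 DT40 Tdp1-/-;hTDP1 cells, no CPT (DMSO vehicle only), 400 cells/well; compounds pin-transferred; ≥48 hr, 37 °C; CellTiter-Glo 30 min RT dark, luminescence read.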
# Gal4-VP16 FLuc: inhibits Gal4-VP16 luciferase reporter, ROR gamma counter-screen. Drosophila S2 Gal4-VP16 UAS-luciferase, luminescence, 20 h. Potency, µM (series often up to 53.6 µM), for the others: at the top dose activity, negative = inhibition, hits mostly inhibitors. 3.5% of 310,000 active;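 also: Gal4-VP16 expression switched on by copper sulfate through the metallothionein promoter; potency is read from the fitted curve at half-maximal effect; nearly all actives have a fitted effect of over 50% in size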
# RORgamma inh: ROR gamma (mouse) transcription inhibition; P51450; 5.4% of 310,000 active; Potency, µM (titrated, usually from 53.6 µM), for the others: top-dose activity change, negative = inhibition, actives largely listed as inhibitors; Drosophila S2 Gal4-RORgamma UAS-luciferase reporter, 20 h; also: potency is read from the fitted curve at half-maximal effect; nearly all actives have a fitted effect of over 60% in size
# Target sequence (P51450 whole entry, looked up, the tested form may be a part): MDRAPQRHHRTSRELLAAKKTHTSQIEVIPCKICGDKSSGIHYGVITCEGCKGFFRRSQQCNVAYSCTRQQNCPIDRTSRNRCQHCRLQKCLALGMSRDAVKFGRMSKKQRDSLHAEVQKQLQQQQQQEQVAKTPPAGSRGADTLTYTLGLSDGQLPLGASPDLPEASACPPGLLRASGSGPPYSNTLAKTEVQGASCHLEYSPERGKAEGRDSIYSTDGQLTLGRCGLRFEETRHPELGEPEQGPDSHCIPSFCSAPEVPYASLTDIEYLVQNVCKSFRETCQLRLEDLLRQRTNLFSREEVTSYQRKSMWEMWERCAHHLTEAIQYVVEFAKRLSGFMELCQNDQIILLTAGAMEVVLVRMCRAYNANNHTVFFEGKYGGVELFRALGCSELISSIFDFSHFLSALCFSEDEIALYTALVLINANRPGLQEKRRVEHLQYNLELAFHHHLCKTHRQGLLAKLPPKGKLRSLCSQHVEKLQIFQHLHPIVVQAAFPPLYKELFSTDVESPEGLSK
#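 In this cell-based reporter format, copper sulfate (700 uM final) drives Gal4–ROR gamma fusion expression from a metallothionein promoter in Drosophila Schneider cells; compounds preincubated 1 hr, reporter read after 20 hr at ambient temperature.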
# LDHA block: blocks human lactate dehydrogenase A; purified LDHA, NADH/diaphorase-resazurin fluorescence; active compounds read low; activity change, % (values are at about 110 or 230 µM); P00338; 0.15% of 480,000 active; in the data active = activity change below about -30%; inconclusive = mostly about -25% to -30%;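 also: plate controls were DMSO wells for no effect and wells without enzyme for full effect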
#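 Human LDH5 (2 nM) was incubated with 0.06 mM NADH and 0.2 mM pyruvate for 5 min at room temperature in Tris pH 7.4. Remaining NADH was coupled through diaphorase/resazurin, and resorufin fluorescence was read at 0 and 20 min.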
# IL1B secr inh: blocks inflammasome-driven IL-1 beta release; 4.7% of 360,000 active; AID 743279; THP-1 LPS/ATP IL-1B secretion, AlphaLISA, 16 h; active compounds read low; activity change, % at 57.5 µM; in the data active = activity change below about -50%; inconclusive = mostly about -30% to -49%
#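 THP-1 cells pretreated 1 hr with compounds (up to 57.5 uM final), then stimulated with LPS (250 ng/mL final) plus ATP (1.25 mM final); secreted IL-1B measured by AlphaLISA after 16 hr, decreased signal indicating inhibition.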
# DT40 TDP1 CPT: growth inhibition of DT40 Tdp1-/-;hTDP1 cells with camptothecin (screen for TDP1 inhibitors) | chicken DT40 Tdp1-/-;hTDP1 cells + 20 nM CPT, ATP luminescence, 48 h | AID 686979 | Potency, µM (series often up to 46.2 µM), for inactives: at the top dose activity change, negative = growth inhibition, hits mostly inhibitors | 12% of 420,000 active; also: potency is read from the fitted curve at half-maximal effect; nearly all actives have a fitted effect of over 55% in size
#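 Chicken DT40 Tdp1-/- cells complemented with human TDP1, 400 cells/well, exposed to compounds plus 20 nM camptothecin for at least 48 h at 37 C; viability read as ATP content by CellTiter-Glo luminescence.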
# * = called active by the depositor; ? = inconclusive; / = no result shown; [ ] = another dose, or the depositor's remark. Hits are enriched below; roughly 18% of the tested compounds scored in any of these assays. Unless noted, calls follow the shape of the dose curve; as a rule, active = well fitted curve in the direction sought with a large enough effect; inconclusive = small, poorly fitted or top-dose-only effect, or another doubt; inactive = no such curve, though single readings can be large; an effect the other way counts as inactive or inconclusive. Unless noted, % is scaled to controls: 0 for no effect and ±100 for the full control effect.
SMILES,TDP1 cell noCPT,Gal4-VP16 FLuc,RORgamma inh,LDHA block,IL1B secr inh,DT40 TDP1 CPT
S=c1nccc(-c2cccs2)[nH]1,?,7.94µM*,3.98µM*,-6.8,39.0,?
Cc1ccc(-c2noc(CCC(=O)N3CCc4sccc4C3c3cccs3)n2)cc1 (stereo not given),/,/,/,-1.4,/,/
CCOC(=O)C1=C(CN(C)Cc2ccccc2)NC(=O)NC1c1ccc(CC)cc1 (stereo not given),/,/,/,9.8,/,/
COc1ccccc1C(=O)Nc1c(C)nc(Nc2ccccc2)nc1Nc1ccccc1,/,/,/,4.9,/,/
COc1cc(C(O)c2nc(-c3cccc(C(F)(F)F)c3)cs2)ccc1F (stereo not given),?,/,/,3.1,?,16.4µM*
COc1ccccc1OCCOc1ccc(/C=C2\C(=N)N3N=C(S(C)(=O)=O)SC3=NC2=O)cc1,23.1µM*,-6.9%,?,-1.7,-17.0,?
COc1ccc(C=C2SC(=S)NC2=O)c(OC)c1OC,?,/,/,-21.4,?,?
Cc1ccc(CNC(=O)c2cccc3c2C(=O)c2ccc(N4CCCCC4)cc2S3(=O)=O)cc1,?,/,/,-1.2,12.7,29.1µM*
CCn1c(SCc2nc3cc(S(=O)(=O)N(C)C)ccc3n2CC)nnc1C1CC1,/,/,/,-0.9,/,/
Oc1ccccc1C1C=C(c2ccc3c(c2)OCO3)NC(c2cccc(Br)c2)N1 (stereo not given),/,/,/,-6.1,/,/
Cc1nn(-c2ccc([N+](=O)[O-])cc2)c2c1C(c1cccc(Br)c1)N1C(=N2)C(=O)Nc2ccccc21 (stereo not given),3.26µM*,1.9%,-20.3%,-3.8,3.2,2.59µM*
Cc1cc(C)c2oc(C(=O)Nc3ncc(Cc4ccccc4)s3)cc(=O)c2c1,/,/,/,-1.5,/,/
CCOC(=O)N1CCN(Cc2ccc3c(c2)CN(C(=O)c2sc(C)nc2C)CCO3)CC1,16.4µM*,/,/,/,/,-8.4%[9.04 µM]
CC1CCC(NC(=O)CCc2cn(Cc3ccc(F)cc3)c3ccccc23)CC1 (stereo not given),?,/,/,-6.9,/,?
CCc1ccc(NC(=O)CC2C(=O)N(c3ccc(C)cc3)C(=O)N2C2CCCC2)cc1 (stereo not given),20.6µM*,/,/,6.3,/,?
COCc1c(C(=O)N2CCN(Cc3ccc(C#N)cc3)CC2)oc2ccccc12,20.6µM*,2.1%,7.2%,-5.8,-10.9,-29.8%
Cc1c(C)c(C)c(/C=C/c2ccnc3ccccc23)c(C)c1C,11.2µM*,/,/,14.5,/,11.2µM*
CCOc1ccc(NS(=O)(=O)c2ccc(-c3cnc(C4CC4)o3)cc2)cc1,9.2µM*,1.5%,30.0%,1.6,38.6,?
O=C(Nc1ccn(CCCNCc2cccc3ccccc23)c(=O)n1)OCc1ccccc1,?,/,/,1.3,-62.0*,?
COc1ccccc1CCC(=O)Nc1ccc2c(c1)c(=O)n(C)n2Cc1cccc(C(F)(F)F)c1,?,/,/,-1.1,-11.7,23.1µM*
O=C(O)/C=C/c1cn(-c2ccccc2)nc1-c1ccc2c(c1)OCCO2,?,-1.8%,?,-10.5,25.7,-12.7%
CN(Cc1ccco1)c1ncnc2ccc(-c3ccccc3Cl)cc12,?,14.9%,36.9%,-4.9,/,20.6µM*
Nc1cc(N)nc(SCCC(=O)Nc2ccc(Br)cc2F)n1,/,/,/,2.4,/,/
O=C(COc1cc(F)ccc1[N+](=O)[O-])Nc1ccc(N2CCCCC2)cc1,?,/,/,-4.3,-67.0*,?
Cc1[nH]n(-c2ccc([N+](=O)[O-])cc2)c(=O)c1C=NCCN1CCN(C(=O)C(C)C)CC1,16.4µM*,3.3%,?,-13.5,11.9,11.6µM*
SMILES,TDP1 cell noCPT,Gal4-VP16 FLuc,RORgamma inh,LDHA block,IL1B secr inh,DT40 TDP1 CPT
Cc1ccccc1Cn1c(C)c(C(=O)NCc2cccc(Cl)c2)sc1=O,?,/,/,-2.2,?,-26.7%
Cc1ncc(-c2ccc(S(=O)(=O)N3CCN(c4cc(Cl)ccc4C)CC3)cc2)o1,/,/,/,-7.7,/,/
COc1ccc(C(=O)CSc2n[nH]c(-c3ccncc3)n2)cc1[N+](=O)[O-],-16.4%,1.8%,?,-2.3,17.5,-4.0%
O=C(NNC(=O)C1CCCCC1)c1ccc(Cl)c(Cl)c1,/,/,/,0.6,/,/
NNc1nc(-c2ccccc2)cc(-c2ccccc2)n1,?,-9.0%,4.47µM*,-2.8,?,16.4µM*
CC1(C(=O)NCc2cccs2)Cc2c(-c3cccc(C(F)(F)F)c3)ccnc2O1 (stereo not given),2.91µM*,/,/,-2.5,62.2,3.26µM*
NC(=S)N=Nc1c(O)[nH]c2cc(F)c(F)cc12,?,5.01µM*,3.16µM*,1.5,0.0,-10.3%
COc1ccc(C(NC(=O)C2CCCCC2)c2c(O)ccc3ccccc23)cc1 (stereo not given),18.4µM*,-10.8%,-7.5%[10 µM],2.3,-19.0,?
Cc1cccc(C)c1NC(=O)CC1(C(=O)O)CCCCC1,/,/,/,1.8,/,/
Cc1cc(C(=O)CSc2nc3ccccc3c(=O)[nH]2)c(C)n1C,6.51µM*,17.4%,25.0%,-1.9,-17.4,?
Cc1ccc(S(=O)(=O)N2C[C@@H]3[C@H]4CC[C@H](C4)[C@@H]3[C@@H](C)[C@@H]2c2cn(Cc3ccccc3)c3ccc(F)cc23)cc1,20.6µM*,/,/,-6.3,-6.7,20.6µM*
O=C(Nc1ccc(Cl)cc1)c1ccc2c(c1)N(Cc1ccccc1)CCS2,?,/,/,1.8,/,14.6µM*
COc1ccc(N2CC(O)=C(c3nc(-c4ccc(F)cc4)cs3)C2=N)cc1Cl,?,-2.7%,-8.2%,-0.3,12.0,?
O=C(Nc1ccccc1)c1cc(-c2cccnc2)nc2ccccc12,/,/,/,-7.3,/,/
CC(C)c1ccc2c(c1)-c1ccccc1S(=O)(=O)N2CC(=O)NCc1ccncc1,/,/,/,-2.7,/,/
CN(C)C(=O)c1ccc(N=Nc2c(O)c3ccccc3[nH]c2=O)cc1,20.6µM*,/,/,0.2,-22.0,20.6µM*
COc1ccc(C(=O)CN2CC(C)SC2=Nc2ccc(Cl)cc2)cc1 (stereo not given),23.1µM*,-2.6%,-16.8%,-6.8,-5.2,?
COc1ccc2nc(N/C(N)=N/C(=S)Nc3ccccc3)nc(C)c2c1,8.2µM*,4.47µM*,0.794µM*,1.8,-86.5*,25.9µM*
Cc1cc(NC(=O)CCN2CCN(C)CC2)ccc1Br,8.7%,-1.3%,17.0%,-7.1,-15.7,17.4%
Nc1cc(S(=O)(=O)Nc2ccccc2Cl)ccc1N1CCCCC1,9.2µM*,/,/,-10.9,-21.1,14.6µM*
